In the supplement of paper PMC8728848:
Many of the other results were omitted from the sample, so the strongest signals are more common in it than they were.

Tests used:
Assay in all cases: glycan array binding signal (z-score within array); higher = stronger binding
Conditions in all cases: glycan notation: IUPAC condensed, linker removed
[1] = target: Fuc(a1-2)Gal(b1-4)[Fuc(a1-3)]GlcNAc(b1-3)GalNAc
Outline: (§1)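 The binding signal is a Z-score computed within each array. Data were drawn from 3228 arrays in the Consortium for Functional Glycomics database, restricted to those with a known protein sequence. Scores were averaged over arrays of the same protein sequence at different concentrations or buffers, and over linkers, and negative values can be taken as non-binding.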

[2] = target: Fuc(a1-2)Gal6S(b1-3)GlcNAc6S
Outline: as §1

Fuc(a1-2)Gal6S(b1-4)Glc = target: Fuc(a1-2)Gal6S(b1-4)Glc
Outline: as §1

[3] = target: Fuc(a1-2)[Gal(a1-3)]Gal(b1-3)GlcNAc(b1-2)Man(a1-3)[Fuc(a1-2)[Gal(a1-3)]Gal(b1-3)GlcNAc(b1-2)Man(a1-6)]Man(b1-4)GlcNAc(b1-4)GlcNAc
Outline: as §1

[4] = target: Fuc(a1-2)[Gal(a1-3)]Gal(b1-3)GlcNAc(b1-3)GalNAc
Outline: as §1

[5] = target: Fuc(a1-3)[Gal(b1-4)]GlcNAc
Outline: as §1

[6] = target: Fuc(a1-3)[Gal(b1-4)]GlcNAc(b1-2)Man
Outline: as §1

[7] = target: Fuc(a1-3)[Gal(b1-4)]GlcNAc(b1-2)Man(a1-3)[Fuc(a1-3)[Gal(b1-4)]GlcNAc(b1-2)Man(a1-6)]Man(b1-4)GlcNAc(b1-4)GlcNAc
Outline: as §1

[8] = target: Fuc(a1-3)[Gal3S(b1-4)]GlcNAc
Outline: as §1

[9] = target: Fuc(a1-3)[GalNAc(b1-4)]GlcNAc
Outline: as §1

[10] = target: Gal(a1-3)Gal(b1-3)[Fuc(a1-4)]GlcNAc(b1-2)Man(a1-3)[Gal(a1-3)Gal(b1-3)[Fuc(a1-4)]GlcNAc(b1-2)Man(a1-6)]Man(b1-4)GlcNAc(b1-4)GlcNAc
Outline: as §1

Gal(a1-3)Gal(b1-4)GlcNAc = target: Gal(a1-3)Gal(b1-4)GlcNAc
Outline: as §1

[11] = target: Gal(b1-3)GlcNAc(b1-2)Man(a1-3)[GlcNAc(b1-4)][Gal(b1-3)GlcNAc(b1-2)Man(a1-6)]Man(b1-4)GlcNAc(b1-4)GlcNAc
Outline: as §1

[12] = target: Gal(b1-3)GlcNAc(b1-3)GalNAc
Outline: as §1

[13] = target: Gal(b1-4)GlcNAc(b1-3)Gal(b1-3)GlcNAc
Outline: as §1

[14] = target: Gal(b1-4)GlcNAc(b1-3)Gal(b1-4)GlcNAc(b1-2)Man(a1-3)[Gal(b1-4)GlcNAc(b1-3)Gal(b1-4)GlcNAc(b1-2)Man(a1-6)]Man(b1-4)GlcNAc(b1-4)GlcNAc
Outline: as §1

[15] = target: Gal(b1-4)GlcNAc(b1-3)Gal(b1-4)GlcNAc(b1-3)Gal(b1-4)GlcNAc
Outline: as §1

[16] = target: Gal(b1-4)GlcNAc(b1-3)Gal(b1-4)GlcNAc(b1-3)Gal(b1-4)GlcNAc(b1-2)Man(a1-3)[Gal(b1-4)GlcNAc(b1-3)Gal(b1-4)GlcNAc(b1-3)Gal(b1-4)GlcNAc(b1-2)Man(a1-6)]Man(b1-4)GlcNAc(b1-4)GlcNAc
Outline: as §1

[17] = target: Gal(b1-4)GlcNAc(b1-3)Gal(b1-4)GlcNAc(b1-3)[Gal(b1-4)GlcNAc(b1-3)Gal(b1-4)GlcNAc(b1-6)]GalNAc
Outline: as §1

Gal3S6S(b1-4)GlcNAc6S = target: Gal3S6S(b1-4)GlcNAc6S
Outline: as §1

Gal4S(b1-4)GlcNAc = target: Gal4S(b1-4)GlcNAc
Outline: as §1

Gal4S6S(b1-4)GlcNAc = target: Gal4S6S(b1-4)GlcNAc
Outline: as §1

Gal6S(b1-3)GlcNAc6S = target: Gal6S(b1-3)GlcNAc6S
Outline: as §1

Gal6S(b1-4)GlcNAc6S = target: Gal6S(b1-4)GlcNAc6S
Outline: as §1

[18] = target: GalNAc(a1-3)GalNAc(a1-3)Gal(a1-4)Gal(b1-4)GlcNAc
Outline: as §1

GalNAc3S(b1-4)GlcNAc = target: GalNAc3S(b1-4)GlcNAc
Outline: as §1

GalNAc4S6S(b1-4)GlcNAc = target: GalNAc4S6S(b1-4)GlcNAc
Outline: as §1

[19] = target: GlcNAc(b1-2)[GlcNAc(b1-6)]Man(a1-6)[GlcNAc(b1-2)Man(a1-3)]Man(b1-4)GlcNAc(b1-4)[Fuc(a1-6)]GlcNAc
Outline: as §1

[20] = target: GlcNAc(b1-3)Gal(b1-3)GalNAc
Outline: as §1

[21] = target: GlcNAc(b1-3)Gal(b1-4)GlcNAc(b1-2)Man(a1-3)[GlcNAc(b1-3)Gal(b1-4)GlcNAc(b1-2)Man(a1-6)]Man(b1-4)GlcNAc(b1-4)GlcNAc
Outline: as §1

[22] = target: GlcNAc(b1-3)Gal(b1-4)GlcNAc(b1-3)Gal(b1-4)GlcNAc(b1-2)Man(a1-3)[GlcNAc(b1-3)Gal(b1-4)GlcNAc(b1-3)Gal(b1-4)GlcNAc(b1-2)Man(a1-6)]Man(b1-4)GlcNAc(b1-4)GlcNAc
Outline: as §1

[23] = target: GlcNAc(b1-3)Gal(b1-4)GlcNAc(b1-3)Gal(b1-4)GlcNAc(b1-2)[GlcNAc(b1-3)Gal(b1-4)GlcNAc(b1-3)Gal(b1-4)GlcNAc(b1-6)]Man(a1-6)[GlcNAc(b1-3)Gal(b1-4)GlcNAc(b1-3)Gal(b1-4)GlcNAc(b1-2)Man(a1-3)]Man(b1-4)GlcNAc(b1-4)[Fuc(a1-6)]GlcNAc
Outline: as §1

[24] = target: GlcNAc(b1-4)GlcNAc(b1-4)GlcNAc
Outline: as §1

[25] = target: GlcNAc6S(b1-3)Gal(b1-4)GlcNAc
Outline: as §1

[26] = target: Man(a1-2)Man(a1-3)[Man(a1-6)]Man(a1-6)[Man(a1-2)Man(a1-3)]Man(b1-4)GlcNAc(b1-4)GlcNAc
Outline: as §1

[27] = target: Man(a1-2)Man(a1-6)[Man(a1-3)]Man(a1-6)[Man(a1-2)Man(a1-2)Man(a1-3)]Man(b1-4)GlcNAc(b1-4)GlcNAc
Outline: as §1

[28] = target: Neu5Ac(a2-3)Gal(b1-3)[GlcNAc(b1-6)]GalNAc
Outline: as §1

[29] = target: Neu5Ac(a2-3)Gal(b1-4)GlcNAc(b1-2)Man
Outline: as §1

[30] = target: Neu5Ac(a2-3)Gal(b1-4)GlcNAc(b1-2)[Neu5Ac(a2-3)Gal(b1-4)GlcNAc(b1-6)]Man(a1-6)[Neu5Ac(a2-3)Gal(b1-4)GlcNAc(b1-2)Man(a1-3)]Man(b1-4)GlcNAc(b1-4)GlcNAc
Outline: as §1

[31] = target: Neu5Ac(a2-3)Gal(b1-4)GlcNAc(b1-3)Gal(b1-4)GlcNAc(b1-3)Gal(b1-4)GlcNAc
Outline: as §1

[32] = target: Neu5Ac(a2-3)[GalNAc(b1-4)]Gal(b1-4)GlcNAc(b1-3)GalNAc
Outline: as §1

[33] = target: Neu5Ac(a2-6)Gal(b1-4)GlcNAc(b1-2)Man
Outline: as §1

[34] = target: Neu5Ac(a2-6)Gal(b1-4)GlcNAc(b1-3)Gal(b1-3)GlcNAc
Outline: as §1

[35] = target: Neu5Ac(a2-8)Neu5Ac(a2-3)[Gal(b1-3)GalNAc(b1-4)]Gal(b1-4)Glc
Outline: as §1

[36] = target: Neu5Ac(a2-8)Neu5Ac(a2-3)[GalNAc(b1-4)]Gal(b1-4)Glc
Outline: as §1

[37] = target: Neu5Ac(a2-8)Neu5Ac(a2-8)Neu5Ac(a2-3)[GalNAc(b1-4)]Gal(b1-4)Glc
Outline: as §1

[38] = target: Neu5Gc(a2-3)Gal(b1-3)[Fuc(a1-4)]GlcNAc
Outline: as §1

Neu5Gc(a2-3)Gal(b1-4)Glc = target: Neu5Gc(a2-3)Gal(b1-4)Glc
Outline: as §1

[39] = target: Neu5Gc(a2-6)Gal(b1-4)GlcNAc
Outline: as §1

B1: Pbx2 (Cryptococcus neoformans) (protein)
chain: AVSPLPSSTELVFYSQKRRRRRICSTATGSLSTPDPTRMTSDPYKRVGMRFSSVPRLLITFLSLLLLVSAAPPCVRFADYDSINQMFIDGGPGTKVLLCPNRLYRLSGPIIFTAADQEIATYGYPTGSERAVLRVEGRNTATAIQGDCRRCARVSVKNLVVDGNRKKLGRMRDFQLATGLVVLGGNEGQSIQNSWIKNPRGFTAIHIREGDKLQCSGARVEKNEIGPVGEEYDPEKDGDDPEMSPLGRPLADGVSIACRDSFIRDNTFRDNTDAAIVVYCSPGTLIHANHIFAQSLSAMAGILMVDSTPFNGDYTGTVVRSNIIDAVSRTIRVGIGIGPTVWSDDTETILTGGSVIGNGLKGRYMGYGIAAAGLKQWTIKDNWDEAKHEGRKSARCFDEPVNPDPIGLLYNRPTMEDCTVQSGFADHDFQYLVCIDGLYDKTNPPKHDPAPLAHDPSPTNAQEDNTVQQDGGDSKSKSIEQPREASDIEAEPSVEKMFSTGSEMMDDVLEHSHQRMHEVIDHLSRRIDILGAASAGKGSGDSKISEVLDPAMSSHLEKLQRKIEHLEFSLRSQIETAIQLRSAIQGWDQEMALVTDWEYDILLDVRHKLELSSYPHDQPLDPRLMRGQSYLNNEAVLVDDHSHPSLEGENLRAMSDRARLNANEEA
[1]
  glycan array binding signal (z-score): 5.82
[2]
  glycan array binding signal (z-score): 3.8
Fuc(a1-2)Gal6S(b1-4)Glc
  glycan array binding signal (z-score): -0.497
[3]
  glycan array binding signal (z-score): -0.446
[4]
  glycan array binding signal (z-score): -0.12
[5]
  glycan array binding signal (z-score): -0.094
[6]
  glycan array binding signal (z-score): -0.041
[7]
  glycan array binding signal (z-score): 0.271
[8]
  glycan array binding signal (z-score): 0.057
[9]
  glycan array binding signal (z-score): -0.291
[10]
  glycan array binding signal (z-score): -0.392
Gal(a1-3)Gal(b1-4)GlcNAc
  glycan array binding signal (z-score): -0.346
[11]
  glycan array binding signal (z-score): 0.625
[12]
  glycan array binding signal (z-score): 0.091
[13]
  glycan array binding signal (z-score): -0.114
[14]
  glycan array binding signal (z-score): 4.98
[15]
  glycan array binding signal (z-score): 0.154
[16]
  glycan array binding signal (z-score): 4.44
[17]
  glycan array binding signal (z-score): 2.83
Gal3S6S(b1-4)GlcNAc6S
  glycan array binding signal (z-score): 6.21
Gal4S(b1-4)GlcNAc
  glycan array binding signal (z-score): -0.339
Gal4S6S(b1-4)GlcNAc
  glycan array binding signal (z-score): 2.65
Gal6S(b1-3)GlcNAc6S
  glycan array binding signal (z-score): 3.95
Gal6S(b1-4)GlcNAc6S
  glycan array binding signal (z-score): 2.56
[18]
  glycan array binding signal (z-score): 0.168
GalNAc3S(b1-4)GlcNAc
  glycan array binding signal (z-score): -0.522
GalNAc4S6S(b1-4)GlcNAc
  glycan array binding signal (z-score): 6.54
[19]
  glycan array binding signal (z-score): -0.377
[20]
  glycan array binding signal (z-score): -0.436
[21]
  glycan array binding signal (z-score): -0.424
[22]
  glycan array binding signal (z-score): 3.17
[23]
  glycan array binding signal (z-score): 1.33
[24]
  glycan array binding signal (z-score): -0.147
[25]
  glycan array binding signal (z-score): -0.104
[26]
  glycan array binding signal (z-score): -0.065
[27]
  glycan array binding signal (z-score): 0.275
[28]
  glycan array binding signal (z-score): -0.075
[29]
  glycan array binding signal (z-score): 4.34
[30]
  glycan array binding signal (z-score): 0.027
[31]
  glycan array binding signal (z-score): -0.461
[32]
  glycan array binding signal (z-score): -0.206
[33]
  glycan array binding signal (z-score): 0.729
[34]
  glycan array binding signal (z-score): -0.368
[35]
  glycan array binding signal (z-score): 0.256
[36]
  glycan array binding signal (z-score): -0.131
[37]
  glycan array binding signal (z-score): 0.212
[38]
  glycan array binding signal (z-score): -0.266
Neu5Gc(a2-3)Gal(b1-4)Glc
  glycan array binding signal (z-score): -0.241
[39]
  glycan array binding signal (z-score): -0.317
